In ChEMBL document CHEMBL3988442, “University of Dundee, Small-Polar-MMV Screening Library” (2021):
For part of these data: Potency and affinity values are given separately.

Legend:
Design in all cases: scale not given: direction of the effect not stated beside the values
[1] = biological target: Protein translocase subunit SecA (Escherichia coli (strain K12)) (UniProt P10408); experiment: Assay to Identify E. coli SecA ATPase Inhibitors; format: functional; details: 30 µM
[2] = biological target: T1, Ubiquitin-activating enzyme e1, putative (Leishmania donovani (strain BPK282A1)) (UniProt E9BSI1); experiment: Leishmania donovani Ubiquitin Activating Enzyme (LdE1); format: functional; details: 30 µM
T1 sequence (whole entry): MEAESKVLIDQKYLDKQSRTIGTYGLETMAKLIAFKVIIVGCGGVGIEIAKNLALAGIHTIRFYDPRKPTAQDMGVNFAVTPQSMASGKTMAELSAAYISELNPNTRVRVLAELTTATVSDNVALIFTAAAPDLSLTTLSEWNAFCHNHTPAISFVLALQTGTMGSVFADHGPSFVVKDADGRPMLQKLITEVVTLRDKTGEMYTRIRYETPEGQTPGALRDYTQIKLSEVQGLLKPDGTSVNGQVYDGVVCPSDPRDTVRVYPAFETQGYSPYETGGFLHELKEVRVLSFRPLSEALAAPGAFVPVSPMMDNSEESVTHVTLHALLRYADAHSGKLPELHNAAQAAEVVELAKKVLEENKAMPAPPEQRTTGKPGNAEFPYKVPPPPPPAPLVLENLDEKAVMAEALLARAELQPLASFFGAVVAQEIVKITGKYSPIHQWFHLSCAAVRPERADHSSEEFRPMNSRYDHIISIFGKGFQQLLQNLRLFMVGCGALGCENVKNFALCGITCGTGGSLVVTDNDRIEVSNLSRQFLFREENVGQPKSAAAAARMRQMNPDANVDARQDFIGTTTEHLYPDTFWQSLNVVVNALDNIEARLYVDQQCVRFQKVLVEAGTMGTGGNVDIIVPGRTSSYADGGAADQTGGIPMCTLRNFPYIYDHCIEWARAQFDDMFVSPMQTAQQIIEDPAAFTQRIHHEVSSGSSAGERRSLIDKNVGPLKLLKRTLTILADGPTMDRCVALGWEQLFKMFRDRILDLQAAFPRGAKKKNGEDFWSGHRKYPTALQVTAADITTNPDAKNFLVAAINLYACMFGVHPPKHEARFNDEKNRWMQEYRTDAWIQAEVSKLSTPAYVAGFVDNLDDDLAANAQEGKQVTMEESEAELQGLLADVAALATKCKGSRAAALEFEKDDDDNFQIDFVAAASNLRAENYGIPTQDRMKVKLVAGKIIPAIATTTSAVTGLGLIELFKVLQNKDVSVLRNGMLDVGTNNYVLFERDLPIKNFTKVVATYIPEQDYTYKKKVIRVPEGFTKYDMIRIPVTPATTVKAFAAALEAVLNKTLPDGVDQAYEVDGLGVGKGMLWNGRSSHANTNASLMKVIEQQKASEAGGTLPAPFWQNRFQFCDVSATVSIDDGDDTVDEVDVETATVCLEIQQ

[3] = biological target: AMP-activated protein kinase, AMPK (Homo sapiens) (UniProt P54646+O43741+P54619+Q9UGJ0+Q9Y478+Q13131+Q9UGI9); experiment: AMP-dependent Kinase enzyme assay. An in vitro enzyme assay that detects ADP turnover that is directly proportional to AMPK activity. This uses naive AMPK that is activated during the assay with MK-8722; format: functional; details: 30 µM
[4] = biological target: Sialic acid-binding Ig-like lectin 9 (Homo sapiens) (UniProt Q9Y336); experiment: Hs-Siglec9 ALPHAscreen SOP 20170721; details: 10 µM
Chain of Sialic acid-binding Ig-like lectin 9 (Homo sapiens) (Q9Y336 whole entry): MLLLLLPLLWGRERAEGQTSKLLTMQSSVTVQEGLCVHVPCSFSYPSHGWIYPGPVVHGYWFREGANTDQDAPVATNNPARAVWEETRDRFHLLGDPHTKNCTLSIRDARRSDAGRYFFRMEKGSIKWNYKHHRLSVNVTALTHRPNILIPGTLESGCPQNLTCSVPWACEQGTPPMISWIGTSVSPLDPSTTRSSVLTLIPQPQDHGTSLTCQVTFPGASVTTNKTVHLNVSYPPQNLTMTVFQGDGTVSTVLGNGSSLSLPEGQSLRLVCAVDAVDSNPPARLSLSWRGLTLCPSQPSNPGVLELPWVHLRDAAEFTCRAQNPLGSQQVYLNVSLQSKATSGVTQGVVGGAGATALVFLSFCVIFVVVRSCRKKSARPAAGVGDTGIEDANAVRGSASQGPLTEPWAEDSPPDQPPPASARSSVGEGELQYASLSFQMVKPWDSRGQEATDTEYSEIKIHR

[5] = test system: Trypanosoma cruzi; experiment: Trypanosoma cruzi phosphomannomutase and mannose-1-phosphate guanylyltransferase assay; format: functional; details: 10 µM
[6] = biological target: T2, Arginase-2, mitochondrial (Homo sapiens) (UniProt P78540); experiment: in vitro enzyme assay to detect the production of urea directly proportional to the activity of Arginase II; format: functional; details: 33.3 µM; note: in the data most compounds retested in dose-response had high values
T2 sequence (whole entry): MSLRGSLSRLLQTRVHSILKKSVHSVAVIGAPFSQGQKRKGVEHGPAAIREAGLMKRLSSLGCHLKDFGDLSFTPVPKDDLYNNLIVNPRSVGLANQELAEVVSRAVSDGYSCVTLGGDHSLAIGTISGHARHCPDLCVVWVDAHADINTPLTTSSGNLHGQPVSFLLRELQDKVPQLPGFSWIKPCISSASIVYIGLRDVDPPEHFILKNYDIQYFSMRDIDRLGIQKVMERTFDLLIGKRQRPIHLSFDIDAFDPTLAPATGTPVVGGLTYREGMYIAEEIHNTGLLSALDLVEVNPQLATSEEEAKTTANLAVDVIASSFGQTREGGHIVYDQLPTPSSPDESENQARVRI

[7] = biological target: T3, Proteasome subunit beta (Trypanosoma cruzi) (UniProt O96673); experiment: Trypanosoma cruzi proteasome chymotrypsin-like activity (TcProtChymo) assay.; note: in the data most compounds retested in dose-response had high values; format: functional; details: 9.37 µM
T3 sequence (whole entry): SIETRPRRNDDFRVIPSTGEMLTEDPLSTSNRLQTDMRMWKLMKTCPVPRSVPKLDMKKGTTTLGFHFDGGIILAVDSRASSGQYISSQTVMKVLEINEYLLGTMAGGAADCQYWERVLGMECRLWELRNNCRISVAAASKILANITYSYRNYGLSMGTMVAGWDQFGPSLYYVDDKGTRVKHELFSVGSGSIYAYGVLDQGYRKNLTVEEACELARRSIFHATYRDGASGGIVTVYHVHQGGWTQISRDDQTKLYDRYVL

[8] = species: Homo sapiens; experiment: To identify inhibition of the IFN signalling (Jak-Stat) pathway via expression of an eGFP reporter gene under the control of an IFN-stimulated response element (ISRE) containing MxA promoter.; format: functional; details: 30 µM
[9] = biological target: T4, Tyrosyl-tRNA synthetase, putative (Trypanosoma cruzi (strain CL Brener)) (UniProt Q4DSP6); experiment: Trypanosoma cruzi tyrosyl tRNA synthetase (TcYRS) _High Tyrosine SOP; format: functional; details: 30 µM; note: in the data most compounds retested in dose-response had high values
T4 sequence (whole entry): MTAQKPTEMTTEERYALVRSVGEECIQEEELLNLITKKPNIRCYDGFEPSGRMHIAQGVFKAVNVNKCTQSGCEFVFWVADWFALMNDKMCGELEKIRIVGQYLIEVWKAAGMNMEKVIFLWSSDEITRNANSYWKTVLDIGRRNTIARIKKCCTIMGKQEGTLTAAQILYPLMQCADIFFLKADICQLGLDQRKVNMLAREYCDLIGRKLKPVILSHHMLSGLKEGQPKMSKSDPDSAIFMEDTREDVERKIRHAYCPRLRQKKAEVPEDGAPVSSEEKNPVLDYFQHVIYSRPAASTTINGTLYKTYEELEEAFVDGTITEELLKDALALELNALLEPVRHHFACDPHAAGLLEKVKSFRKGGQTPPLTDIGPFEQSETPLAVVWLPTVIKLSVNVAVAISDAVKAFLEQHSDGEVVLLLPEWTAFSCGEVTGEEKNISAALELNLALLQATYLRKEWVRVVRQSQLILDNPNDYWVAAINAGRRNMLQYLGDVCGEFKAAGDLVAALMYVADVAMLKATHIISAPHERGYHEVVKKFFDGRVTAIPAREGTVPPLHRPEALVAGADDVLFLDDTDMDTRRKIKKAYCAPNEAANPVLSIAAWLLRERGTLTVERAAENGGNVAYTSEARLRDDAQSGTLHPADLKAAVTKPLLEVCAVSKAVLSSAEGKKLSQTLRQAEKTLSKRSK

[10] = biological target: T4, Tyrosyl-tRNA synthetase, putative (Trypanosoma cruzi (strain CL Brener)); experiment: Trypanosoma cruzi tyrosyl tRNA synthetase (TcYRS) SOP; format: functional; details: 30 µM
[11] = biological target: Chromo domain-containing protein 1 (Saccharomyces cerevisiae (strain ATCC 204508 / S288c) (Baker's yeast)) (UniProt P32657); experiment: ScCHD-1 Enzyme Inhibition Assay; format: functional; details: 30 µM; note: in the data most compounds retested in dose-response had high values
Chain of Chromo domain-containing protein 1 (Saccharomyces cerevisiae (strain ATCC 204508 / S288c) (Baker's yeast)) (P32657 whole entry, the tested form may be a part): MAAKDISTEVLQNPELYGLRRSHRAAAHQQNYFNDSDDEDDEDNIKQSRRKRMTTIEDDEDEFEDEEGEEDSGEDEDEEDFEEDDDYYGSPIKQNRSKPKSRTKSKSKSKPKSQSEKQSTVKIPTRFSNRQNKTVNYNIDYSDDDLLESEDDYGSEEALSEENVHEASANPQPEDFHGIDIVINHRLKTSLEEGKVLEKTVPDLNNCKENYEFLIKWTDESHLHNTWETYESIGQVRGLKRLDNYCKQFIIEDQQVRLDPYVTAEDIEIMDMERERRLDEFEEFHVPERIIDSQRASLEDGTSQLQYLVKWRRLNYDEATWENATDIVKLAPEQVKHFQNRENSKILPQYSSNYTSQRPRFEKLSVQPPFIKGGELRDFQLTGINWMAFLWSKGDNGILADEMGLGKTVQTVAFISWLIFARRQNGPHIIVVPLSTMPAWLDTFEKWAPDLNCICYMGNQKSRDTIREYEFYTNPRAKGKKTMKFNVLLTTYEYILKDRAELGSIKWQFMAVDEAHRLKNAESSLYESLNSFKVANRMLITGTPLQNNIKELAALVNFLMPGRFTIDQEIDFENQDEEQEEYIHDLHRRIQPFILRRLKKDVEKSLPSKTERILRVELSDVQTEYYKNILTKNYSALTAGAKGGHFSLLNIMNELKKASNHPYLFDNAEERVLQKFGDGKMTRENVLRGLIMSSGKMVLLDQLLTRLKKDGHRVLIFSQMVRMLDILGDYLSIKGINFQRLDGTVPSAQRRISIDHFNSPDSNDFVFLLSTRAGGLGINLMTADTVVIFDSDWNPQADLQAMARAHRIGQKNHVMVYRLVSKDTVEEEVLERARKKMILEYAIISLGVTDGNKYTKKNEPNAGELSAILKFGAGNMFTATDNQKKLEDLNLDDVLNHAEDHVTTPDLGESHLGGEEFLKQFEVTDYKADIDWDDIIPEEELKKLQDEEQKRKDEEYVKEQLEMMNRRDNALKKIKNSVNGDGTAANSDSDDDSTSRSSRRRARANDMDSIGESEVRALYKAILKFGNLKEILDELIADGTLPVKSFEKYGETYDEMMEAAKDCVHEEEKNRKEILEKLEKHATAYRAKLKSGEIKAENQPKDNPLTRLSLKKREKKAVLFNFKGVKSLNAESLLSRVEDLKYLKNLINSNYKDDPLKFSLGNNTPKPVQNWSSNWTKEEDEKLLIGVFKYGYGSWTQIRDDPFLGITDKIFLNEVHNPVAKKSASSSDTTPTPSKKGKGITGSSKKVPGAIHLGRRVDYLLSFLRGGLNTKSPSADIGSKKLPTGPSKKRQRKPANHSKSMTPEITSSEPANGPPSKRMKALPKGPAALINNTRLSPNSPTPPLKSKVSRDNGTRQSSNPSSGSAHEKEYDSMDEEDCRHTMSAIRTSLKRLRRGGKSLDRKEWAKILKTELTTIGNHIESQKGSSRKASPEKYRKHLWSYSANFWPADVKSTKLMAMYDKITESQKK

Chain of Protein translocase subunit SecA (Escherichia coli (strain K12)) (P10408 whole entry): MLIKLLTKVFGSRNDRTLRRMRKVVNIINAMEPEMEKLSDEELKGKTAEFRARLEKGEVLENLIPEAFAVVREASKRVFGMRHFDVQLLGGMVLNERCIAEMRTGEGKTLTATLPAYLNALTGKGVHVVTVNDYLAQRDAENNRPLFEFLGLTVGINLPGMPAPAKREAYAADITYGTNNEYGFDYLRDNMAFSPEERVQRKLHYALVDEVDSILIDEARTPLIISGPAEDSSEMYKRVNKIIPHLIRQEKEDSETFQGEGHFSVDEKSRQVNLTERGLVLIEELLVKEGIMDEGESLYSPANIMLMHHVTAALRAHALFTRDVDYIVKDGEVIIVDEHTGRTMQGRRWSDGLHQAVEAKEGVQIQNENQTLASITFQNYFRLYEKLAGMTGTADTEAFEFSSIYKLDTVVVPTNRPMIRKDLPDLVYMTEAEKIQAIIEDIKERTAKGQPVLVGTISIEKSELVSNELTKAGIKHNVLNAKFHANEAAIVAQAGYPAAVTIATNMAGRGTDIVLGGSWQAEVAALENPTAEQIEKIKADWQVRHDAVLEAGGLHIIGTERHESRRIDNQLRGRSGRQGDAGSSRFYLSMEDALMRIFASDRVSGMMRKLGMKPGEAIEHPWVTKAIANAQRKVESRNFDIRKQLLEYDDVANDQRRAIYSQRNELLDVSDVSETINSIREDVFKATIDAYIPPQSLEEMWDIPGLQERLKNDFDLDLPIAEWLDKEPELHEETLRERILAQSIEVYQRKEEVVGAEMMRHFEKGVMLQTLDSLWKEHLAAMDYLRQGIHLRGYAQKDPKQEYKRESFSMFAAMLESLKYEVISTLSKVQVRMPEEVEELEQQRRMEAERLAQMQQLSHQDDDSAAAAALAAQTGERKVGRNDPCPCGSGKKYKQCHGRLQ

Row | SMILES | Percent Effect [1] [%] | Percent Effect [2] [%] | Percent Effect [3] [%] | Percent Effect [4] [%] | Percent Effect [5] [%] | Percent Effect [6] [%] | Percent Effect [7] [%] | Percent Effect [8] [%] | Percent Effect [9] [%] | Percent Effect [10] [%] | Percent Effect [11] [%]
1 | CC(=O)N1CCCC1c1nnc2n1CCCCC2 (stereo unspecified) | -8.8 | -32.4 | 1.68 | -1.76 | -0.195 | 5.42 | 6.85 | 5.46 | 7.92 | 13.4 | -5.77
2 | Cc1cc(C(F)(F)F)c2c(C3CCN(S(=O)(=O)N(C)C)CC3)noc2n1 | -2.53 | 12.2 | 6.65 | 11.8 | -0.395 | 1.62 | 6.55 | 3.27 | 6.45 | 16.9 | -15.2
3 | CCc1nc(C2CCCN2Cc2nccn2Cc2ccccc2)no1 (stereo unspecified) | -0.608 | 0 | 1.64 | 13.2 | 2.25 | 0.21 | 9.13 | 10.5 | 2.86 | 2.35 | 4.26
4 | CCn1ccc(C(=O)NCCCN2CCOCC2)n1 | -1.56 | 5.2 | -2.13 | 4.7 | -0.492 | -2.76 | 22 | 4.11 | 7.53 | 13.6 | 0.597
5 | O=C(CCOCc1ccccc1)N1CCCC1c1noc(C2CC2)n1 (stereo unspecified) | -0.0528 | 21.6 | -9.42 | 3.05 | 1.23 | -10.4 | 5.22 | 4.41 | -23.1 | 25.9 | -10
6 | CCS(=O)(=O)N1Cc2nccn2CC(Cn2nc(C)nc2C)C1 (stereo unspecified) | -2.08 | 13.5 | -5.79 | 32.6 | 4.2 | 19.6 | 16.9 | -17.4 | 5.38 | 18.5 | -4.54
7 | CN(C)C(=O)c1ccc2c(c1)N(C)C(CC(=O)NC(C)(C)CO)CO2 (stereo unspecified) | -8.01 | -4.17 | -3.33 | 3.27 | -2.82 | -2.21 | 10.7 | -2.49 | -2.1 | -5.13 | 0.823
8 | Cc1noc(C)c1CNC(=O)N1CCC(CO)CC1 | -1.26 | 13.7 | -4.05 | 6.04 | 2.18 | -1.2 | 7.62 | 23.9 | 7.29 | 16.1 | -0.505
9 | CN(C)C1CCN(C(=O)c2ccc(Cn3ccccc3=O)o2)CC1 | -2.62 | 8.11 | 3.53 | 12.9 | 2.88 | 0.924 | 0 | 5.91 | 6.93 | 23.2 | -4.27
10 | CC(=O)c1cc(CC(=O)NCc2c(F)cccc2F)cs1 | 2.08 | 5.41 | -0.986 | 2.88 | 4.44 | 10.5 | 2.76 | 17.2 | 0.529 | 7.32 | 0.311
11 | c1ccc(CN2CCCC(c3nccnc3-n3ccnc3)C2)cc1 (stereo unspecified) | -1.15 | 10.7 | 4.45 | -1.75 | 0.591 | -0.233 | 14.5 | 7.14 | 5.32 | 6.41 | -0.742
12 | O=C(CCc1cc2n(n1)CCCN(C(=O)c1ccccn1)C2)NC1CC1 | -2.88 | 4.17 | -1.28 | 15.3 | 4.76 | 21.2 | 7.89 | -15.2 | 4.21 | 5.13 | -4.34
13 | CCOC(=O)N1CCN(Cc2ccc(OCc3nccn3C)cc2)CC1 | -5.3 | 23.4 | 3.48 | -0.124 | 0.562 | 1.42 | 13.7 | 11.1 | 9.71 | 14.6 | -7.78
14 | CCc1ncc(CNC2CC(=O)N(CCc3cccc(Cl)c3)C2)cn1 (stereo unspecified) | -5.45 | 13.7 | -3.73 | 5.67 | 7.54 | -3.59 | 6.76 | 0.221 | 6.25 | 11.1 | -2.3
15 | O=C(NC1CC1)[C@H]1C[C@H]2OCC[C@H]2N(CC2CCOCC2)C1 | -7.27 | 0 | 1.56 | 2.95 | -3.28 | -51.1 | 7.18 | 3.71 | 5.21 | -2.5 | 319
16 | O=C(Cc1ccc(F)cc1)N1CCCCC1c1ccn2ccnc2n1 (stereo unspecified) | -2.25 | -1.35 | 14.8 | 2.79 | -2.96 | -1.16 | 9.83 | 10.1 | 0 | -1.3 | -17.6
17 | O=C(Cc1cccc(Cl)c1)N[C@@H]1CCNC[C@H]1O | -6.4 | 18.9 | -5.86 | 31.3 | 4.2 | 19.1 | 9.7 | 0.775 | 5.38 | 16.1 | -13.7
18 | COCc1cnc2n1CCN(Cc1cccnc1)C2C (stereo unspecified) | -1.07 | 8 | 0.686 | 6.43 | 3.28 | -50.4 | -0.171 | -15.6 | 2.08 | 5 | -2.32
19 | Cc1n[nH]c(C2CN(C(=O)c3ccco3)CCO2)n1 (stereo unspecified) | -4.76 | 2.63 | 7.87 | 3.79 | 1.07 | 0 | 4.51 | 25.8 | 6.38 | 7.79 | -0.969
20 | O=S(=O)(NCC1CCN(c2cnccn2)CC1)c1c(F)cccc1F | 0.613 | 5.2 | -0.808 | -3.89 | -5.82 | 9.68 | 5.74 | 8.19 | 3.17 | 6.41 | -7.48
21 | CCn1ncnc1C(C)NC(=O)C1CCN(C(C)C)CC1 (stereo unspecified) | -3.72 | 5.41 | -4.36 | 22.1 | 0.0978 | 2.73 | 15 | -2.01 | 9.68 | 21 | -5.24
